Most compounds without a hit are left out; they make up all but 9.6% or so of the library.
INS promoter inh = TRM-6 insulin promoter activity inhibition; TRM-6 cells (human fetal islet line), insulin promoter-eGFP reporter, imaging; reporter expression induced with tamoxifen; inhibition, % at 2 µM; actives 0.9% (n = 130,000); AID 1273;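 active = inhibition above the mean plus 3 SD, with well images judged a real hit on visual review, cut at about 60% in these data, passing the limit was not always enough; inconclusive = inhibition over the cutoff but images rejected on review; inactive = inhibition not above the cutoff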
HCT116 PTEN-null = suppresses growth of cells with PTEN deletion; actives 1.2% (n = 140,000); viability, % at 10 µM; HCT116 PTEN-null viability, CellTiter-Glo, 60 h; active compounds read low; AID 827;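 active = viability at or below a set limit, 4 SD under the median of all tested compounds, cut at about 3.7% in these data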;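 note: PTEN knockout HCT116 line with beta catenin targeted HCT116 as companion control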
bCat KO growth = beta-catenin-lacking colon tumor cell growth suppression; HCT116 beta-catenin knockout viability, CellTiter-Glo, 60 h; active compounds read low; viability, % at 10 µM; actives 1.5% (n = 140,000); AID 818;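 active = viability at or under a set limit, the compound median less 4 SD, cut at about 6% in these data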;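 note: 0% = Hyamine 1622 control at 20 µM and 100% = untreated cell control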
Lmaj promast = inhibitors of Leishmania major promastigote growth; AID 1063; inhibition, % at 10 µM; Leishmania major promastigotes, resazurin fluorescence viability; actives 9% (n = 200,000); in the data active = inhibition above about 50%;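 note: promastigotes grown with compound for 44 hours at 28 °C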
Autophagy HCS = autophagy modulation, high-content screen; MEF GFP-LC3 puncta imaging; test concentration mostly 10 µM; AID 463193; actives 0.98% (n = 190,000); calls only at 10 µM (by protocol);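 active = percentage of spot-positive cells more than 3 SD above its plate mean, without a fluorescence outlier flag or 80% toxicity; inconclusive = no clear call, values can overlap the other calls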;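 note: spot-positive cell cutoff set from DMSO-treated cells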
Ins promoter up = MIN6 insulin promoter up-regulation; z-score at 5 µM; actives 0.3% (n = 190,000); MIN6 insulin promoter-GFP reporter, high-content imaging; active compounds read high; AID 1625;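 active = z-score above 3 at 5 µM with at least 500 cells counted in the well; inconclusive = wells under 500 cells, flagged as cytotoxic or low count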
* = called active by the depositor; i = inactive; ? = inconclusive; . = not tested or not shown; + = active, no number.

SMILES	INS promoter inh	HCT116 PTEN-null	bCat KO growth	Lmaj promast	Autophagy HCS	Ins promoter up
CCN(CC)S(=O)(=O)c1ccc(Cl)c(C(=O)NCc2ccccc2Cl)c1	-53	60	59	99*	i	-0.54
Cc1cc(/C=C2/NC(=O)N(Cc3ccccc3F)C2=O)c(C)n1C	17	98	89	-5	i	-0.01
CCOC(=O)Cc1csc(NC(=O)Nc2cccc(OC)c2)n1	.	.	.	.	.	0.46
COc1cc(Cl)c(C)cc1NC(=O)CN(C)Cc1cccc(OC)c1OC	.	.	.	18	i	3.4*
COc1ccc(Nc2c3c(nc4ccccc24)CCCC3)cc1OC	-6	.	.	88*	i	.
CCOC(=O)c1cccc(Nc2ncnc3ccccc23)c1	-11	69	69	47	i	-2
Cc1cnc(NC(=O)CSc2nc3ccccc3c(=O)[nH]2)s1	16	91	99	1	i	.
O=C1/C(=C/c2ccccc2)Nc2ccccc21	42	69	78	2	i	-0.4
Cc1c(C(=O)NCc2ccccc2)c(-c2ccccc2)nn1-c1ccccc1	-107	91	99	86*	i	-0.52
O=C(O)c1cc(NS(=O)(=O)c2ccc(N3CCCCC3)c([N+](=O)[O-])c2)cc(C(=O)O)c1	45	111	101	77*	i	-0.14
CC(C)c1ccc(-n2cccc2/C=C2/C(=N)N3C=CSC3=NC2=O)cc1	14	63	64	98*	i	-0.2
Cc1ccc2[nH]c(C)c(/C=N/Nc3nc4ccccc4s3)c2c1	21	1.1*	1.6*	3	i	-2
CCOC(=O)c1c(N)nn(C(C)=O)c1-c1ccccc1	18	92	108	3	i	1
Cc1cc(C(=O)Nc2cccc(O)c2)co1	.	104	102	18	i	0.29
CCOC(=O)/C=c1\s/c(=C\c2ccc3cc(OC)ccc3c2)c(=O)n1CC(=O)NCC1CCCO1 (stereo unspecified)	.	85	70	0	+	-0.97
O=S(=O)(Nc1ccc(-c2csc(-c3ccccc3)n2)cc1)c1ccc(F)cc1	7	85	85	5	i	0.8
O=C(NNC(=S)NC1CCCCC1)c1sc2ccccc2c1Cl	16	93	80	-6	i	.
COc1cccc(OC)c1OCCN(C)C	70*	94	99	1	i	4*
COC(=O)CN1C(=S)N(Cc2ccccc2)C(=O)C1CC(=O)Nc1ccc(OC)cc1 (stereo unspecified)	80*	79	78	-1	i	.
COc1ccc(C(=O)N/C(=C\c2ccc3c(c2)OCO3)C(=O)Nc2ccc(C(=O)O)cc2)cc1	19	.	.	-7	i	0.33
Cc1nc(N2CCN(C(=O)c3ccco3)CC2)c2c3c(sc2n1)CCCC3	-131	33	37	37	i	?
O=C(C(Cc1ccccc1)N1C(=O)C2C3CCC(C3)C2C1=O)N1CCCCC1 (stereo unspecified)	.	99	93	-1	i	-0.01
CCCCC(=O)Nc1sc2c(c1C(=O)OCC)CCC(C=O)=C2Cl	.	1.1*	1.4*	99*	i	1.2
Cc1sc2nc(-c3ccccn3)[nH]c(=O)c2c1-c1ccccc1	.	.	.	99*	i	-3.1
COc1ccccc1N1CCN(CC(O)COc2cccc3ccccc23)CC1 (stereo unspecified)	10	49	47	5	i	0.04
SMILES	INS promoter inh	HCT116 PTEN-null	bCat KO growth	Lmaj promast	Autophagy HCS	Ins promoter up
O=C1NC(c2ccccc2)=C(c2ccc3ccccc3n2)C(c2ccccc2)N1 (stereo unspecified)	-14	76	80	85*	i	0.25
Oc1ccc(/C=N/Nc2cc(N3CCOCC3)nc(N3CCOCC3)n2)cc1O	-25	4	3.0*	-11	i	-1.4
COc1ccc(Cn2c(=O)c3c(nc(NCCO)n3C)n(C)c2=O)cc1	42	86	101	-10	i	0.02
CCCN(Cc1ccccc1)C(=O)Nc1ccc2c(c1)nnn2C	-20	94	79	-2	i	0.22
COc1cccc(CNC(=O)CCSCc2ccccc2F)c1	13	.	.	-13	i	0
COc1ccccc1Nc1nnc(SCC(=O)NC(=O)Nc2ccc3c(c2)OCCO3)s1	-78	14	18	56*	i	0.49
COc1ccc2cc(C(c3nnnn3C(C)(C)C)N3CCc4ccccc4C3)c(=O)[nH]c2c1 (stereo unspecified)	.	4	3.5*	99*	i	-5.1

Compound activity (PubChem)
